# ALOX12 inhib: qHTS Assay for Inhibitors of 12-hLO (12-human lipoxygenase) | Polyunsaturated fatty acid lipoxygenase ALOX12 (Homo sapiens), P18054 | purified 12-hLO, xylenol orange hydroperoxide absorbance | Potency, µM (top dose mostly 57.1 µM), usual class: inhibitors | actives 0.12% (n = 150,000) | AID 1452, 2008; note: nearly all actives have a fitted effect of over 55% in size
#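 150 nM 12hLO, 25 mM Hepes pH 7.0 + 0.01% Triton X-100; cpd preinc 15 min RT; 40 uM arachidonic acid, 30 min RT; Fe-XO 30 min; A573/A405 ratio as read-out.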
# 15-hLO-2 inh: qHTS Assay for Inhibitors of 15-hLO-2 (15-human lipoxygenase 2) | Polyunsaturated fatty acid lipoxygenase ALOX15B (Homo sapiens), O15296 | purified 15hLO-2, xylenol orange hydroperoxide absorbance | Potency, µM (titrated, usually from 57.1 µM), usual class: inhibitors | actives 0.56% (n = 110,000); note: nearly all actives have a fitted effect of over 60% in size
# Target sequence (O15296 whole entry, looked up): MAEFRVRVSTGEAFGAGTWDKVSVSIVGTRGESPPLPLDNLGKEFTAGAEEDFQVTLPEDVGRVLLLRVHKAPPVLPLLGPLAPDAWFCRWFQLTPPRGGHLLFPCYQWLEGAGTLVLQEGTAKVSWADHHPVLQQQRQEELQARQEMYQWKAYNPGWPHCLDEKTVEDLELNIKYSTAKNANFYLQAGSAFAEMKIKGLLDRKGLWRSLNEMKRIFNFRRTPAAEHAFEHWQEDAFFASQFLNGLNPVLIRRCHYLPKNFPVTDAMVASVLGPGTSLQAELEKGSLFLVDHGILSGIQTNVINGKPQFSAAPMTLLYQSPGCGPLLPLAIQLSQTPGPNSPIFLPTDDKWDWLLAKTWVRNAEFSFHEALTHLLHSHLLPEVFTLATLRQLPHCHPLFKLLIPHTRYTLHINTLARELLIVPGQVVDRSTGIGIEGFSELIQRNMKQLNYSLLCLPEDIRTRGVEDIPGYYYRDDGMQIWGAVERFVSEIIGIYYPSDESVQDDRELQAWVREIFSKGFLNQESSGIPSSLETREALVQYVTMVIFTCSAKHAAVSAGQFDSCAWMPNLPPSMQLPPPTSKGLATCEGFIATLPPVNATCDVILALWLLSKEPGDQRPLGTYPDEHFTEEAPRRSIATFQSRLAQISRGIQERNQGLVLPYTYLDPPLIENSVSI
#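 Enzyme 50 nM, AA 45 uM, 25 mM Hepes pH 7.5 + 0.01% Triton X-100; cpd preinc 15 min RT, rxn 90 min RT; stop/detect with 200 uM XO + 300 uM Fe(II) in 50 mM H2SO4, 30 min; A573/A405.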
# Numbers stand for hits; 0 = inactive; ? = inconclusive; - = no result shown; [ ] = another dose, or the depositor's remark. Only a selection was taken, and hits are over-represented in it overall. Calls come from the whole dose curve; as a rule, active = well fitted curve in the direction sought with a large enough effect; inconclusive = small, poorly fitted or top-dose-only effect, or another doubt; inactive = no such curve, though single readings can be large; an effect the other way counts as inactive or inconclusive.
SMILES,ALOX12 inhib,15-hLO-2 inh
Cc1ccc(C(=O)N2CCN(c3ccc(Cl)cc3)CC2)cc1,0,0
COC(=O)c1sc2ncccc2c1OCc1c(Cl)cccc1Cl,0,0
COc1cc(N=c2ssnc2Cl)cc(OC)c1OC,?,25µM
Cc1ccccc1CSCCNC(=O)CN(c1ccc2c(c1)OCO2)S(C)(=O)=O,0,0
Cc1ccc(-c2n[nH]c(=S)n2/N=C/C=C/c2ccccc2[N+](=O)[O-])cc1,0,12.6µM
COCCn1c(=O)c(-c2cc(F)cc(F)c2)nc2cnc(N3CCN(C)CC3)nc21,-,0
O=C(CCSc1ccc(Cl)cc1)N1CCCCCC1,0,0
O=C(Nc1nnc(-c2ccc(Cl)cc2)o1)NC1CCCCC1,0,0
S=C1NCCc2ccccc2C1c1ccccc1 (stereo not given),28µM,-
Cc1cc(C)cc(NC(=S)NCCSc2ccc(Cl)cc2)c1,0,-
Cc1cccc(NC(=O)CN2C(=O)S/C(=C\c3cc(C)n(C)c3C)C2=O)c1,0,-
COc1ccc(C2CC(=O)N3CN(c4ccccc4F)CSC3=C2C#N)cc1OC (stereo not given),0,?
Cc1ccc2nc(CSc3nc(C)cc(C)c3C#N)[nH]c2c1,0,0
CCOC(=O)Cc1csc(SCC(=O)NC2CCCC(C)C2C)n1 (stereo not given),0,-
Cc1[nH]n(-c2ccccc2)c(=O)c1C=Nc1cccc2cccnc12,0,-
Cc1ccc(C(=O)NC(=S)Nc2ccccc2C(F)(F)F)cc1C,22µM,25µM
CC(C)(C)c1ccc(OCC(O)CS(=O)(=O)c2ccccn2)cc1 (stereo not given),0,0
O=c1c2c3c(sc2n2cnnc2n1C1CCCCC1)CCC3,0,0
O=C(Cn1sc2ccccc2c1=O)NC12CC3CC(CC(C3)C1)C2,7.94µM,0.794µM
Cc1c(Cl)cccc1NC(=S)NCCC(c1ccccc1)c1ccccc1,7.94µM,-
O=C1CCCC2=C1C(c1ccc3c(c1)OCO3)c1c([nH]n(-c3ccccc3)c1=O)N2 (stereo not given),0,0
Cc1c(Cl)cccc1NC(=S)NCc1ccccc1Cl,10µM,-
O=C(Nc1ccccc1)c1nnsc1S(=O)c1ccc(Cl)cc1 (stereo not given),?,1.3µM
O=S(=O)(O)c1ccc2c(N=Nc3cccc4ccccc34)c(O)c(S(=O)(=O)O)cc2c1,0[11.4 µM],0[11.4 µM]
N#Cc1ccc(C(=O)N/N=C/c2cn(CC(=O)O)c3ccccc23)c(F)c1,0,-
SMILES,ALOX12 inhib,15-hLO-2 inh
COc1ccccc1C(=O)NC(=S)Nc1ccc(N2CCCC2)cc1,0,-
CCOC(=O)/C(=C\Nc1ccccc1C(F)(F)F)Sc1ncc(C(F)(F)F)cc1Cl,0,0
Nc1ccc(O)c2c(=O)cc(-c3ccccc3Cl)oc12,0[0.00818 µM],0[0.0915 µM]
COc1ccccc1CNC(=O)C1CC(c2c(Cl)cccc2Cl)=NO1 (stereo not given),0,0
CCCCc1ccc(/C=C2\C(=O)c3ccccc3C(O)=C2C(=O)OCC)cc1,0,10µM
CCOC(=O)/C=C1\Nc2ccccc2SC1=O,0,0
Cc1cccc(N2CSC3=C(C#N)C(c4ccc(C)o4)CC(=O)N3C2)c1 (stereo not given),0,?
Cc1cc(=O)c2c(O)c3c(O)cc(O)c4c5c(O)cc(O)c6c(O)c7c(=O)cc(C)c8c1c2c(c34)c(c65)c78,?,2.51µM
O=C(NC(=S)Nc1ccc(Oc2ccc(Cl)cc2)cc1)c1ccccc1,12.6µM,?
C=C1CC23C[C@H]4[C@@H]5[C@@]6(C)C[C@H](OC(=O)c7ccccc7)[C@@H](OC(C)=O)[C@]57[C@@H]2[C@@H](OC(C)=O)[C@H]1[C@@H](O)[C@H]3[C@H]7N4C6,0,0
CCc1ccc(NC(=O)CS(=O)CC(=O)NC(C)CCc2ccco2)cc1 (stereo not given),0,-
O=C(CSc1ccccc1C(=O)NCc1ccccc1)NC12CC3CC(CC(C3)C1)C2,0,-
Cc1nc2sccn2c1P(c1c(C)nc2sccn12)c1c(C)nc2sccn12,?,25µM
COc1ccc(NCCC#N)cc1,0,0
CN1CCN(C(c2cccnc2)c2ccc3cccnc3c2O)CC1 (stereo not given),1.58µM,0
C=CCNc1nc(NCc2ccccc2)c(C#N)c2c1CN(C)CC2,0,0
O=C(NCc1nc2ccccc2[nH]1)c1ccc(Cl)c(S(=O)(=O)N2CCCC2)c1,0,0
CCN(C(=O)COC(=O)/C=C/c1ccc(O)c(OC)c1)C1CCS(=O)(=O)C1 (stereo not given),0,-
N#Cc1c(Sc2ncc(C(F)(F)F)cc2Cl)nsc1C/C=N\OCc1ccccc1Br,0,12.6µM
CCOCCOC(=O)C1=C(C)Nc2ccc(C)cc2S1,0,16µM
CC(C)(C)n1cnc2cc(NS(=O)(=O)c3ccc(Br)cc3)ccc21,0,0
CCc1cc(SC#N)cc(C)c1NC(=O)CCl,0,-
Oc1ccc(-c2nc(-c3ccc(O)c(O)c3)cs2)cc1,5.01µM,3.98µM
O=C1c2cccc(O)c2C(=O)c2c(O[C@@H]3O[C@H](CO)[C@@H](O)[C@H](O)[C@@H]3O)cccc21,0[11.4 µM],0[11.4 µM]
CC(Oc1ccc(Cl)cc1Cl)C(=O)Nc1ccncc1 (stereo not given),0,0
SMILES,ALOX12 inhib,15-hLO-2 inh
O=C1N=C(N2CCN(c3ccccc3)CC2)S/C1=C/c1cccs1,0,-
N#Cc1ccc(N=c2ssnc2Cl)cc1,0,-
COc1ccc2ccccc2c1C1CC(=O)N2CN(Cc3ccco3)CSC2=C1C#N (stereo not given),0,12.6µM
O=C(/C=C/c1ccccc1)NC(=S)Nc1ccc(N2CCOCC2)c(Cl)c1,0,0
O=C(COC(=O)COc1ccc(Br)cc1)NCCC1=CCCCC1,0,-
CC(C)(C)c1ccc(-c2nc(C=O)c3ccccn23)cc1,0,0
O=C(Nc1nc(-c2cc3ccccc3oc2=O)cs1)c1ccc(Br)o1,20µM,?
COCCN1C=C2C(=O)C(C)(OC(=O)CCC(=O)OC)C(=O)C=C2C=C1C1CC1 (stereo not given),0[11.4 µM],-
Cc1cc(C(=O)Nc2ccccc2C(F)(F)F)no1,0,0
O=C(O)c1cc(O)c2c(c1)[C@H]([C@H]1c3cc(C(=O)O)cc(O)c3C(=O)c3c(O[C@@H]4OC(CO)C(O)C(O)C4O)cccc31)c1cccc(O[C@@H]3OC(CO)C(O)C(O)C3O)c1C2=O (stereo not given in full),0,10µM
C#CCOCCCC(=O)O,0[11.4 µM],0[11.4 µM]
O=c1cc(-c2ccccc2Cl)oc2c(NS(=O)(=O)c3cc(Cl)cc(Cl)c3O)ccc(O)c12,0.28µM,16µM
Cc1cccc(N=C2NC(=O)CS2)c1,0,0
CCOCCOC(=O)c1cccc(NC(=O)OCC)c1,0,0
COc1ccc(S(=O)(=O)N(c2onc(C)c2Cl)S(=O)(=O)c2ccc(OC)c(OC)c2)cc1OC,0,0
COc1ccccc1/C=C\C=N\n1c(-c2ccc(Cl)cc2)n[nH]c1=S,0,-
CCOC(=O)C1=C(O)/C(=C\c2cccc(OC)c2)N=C1C,0,0
CSCC[C@H](NC(=O)c1ccc(Cl)c(S(=O)(=O)N2CCCC2)c1)c1nc2ccccc2[nH]1,18µM,0
CC1CCCC2(C1)NC(=S)c1c(sc3c1CCCC3)N2 (stereo not given),0,12.6µM
CCOC(=O)CCCCC(=O)NC(CO)C(=O)NC (stereo not given),0,0
O=C(c1ccncc1)N1CCC2(CC1)CCN(C(c1ccccc1)c1ccccc1)CC2,0,0
Cc1cc(CCC(=O)O)c(C)cc1CCC(=O)O,0,0

# Screens from PubChem BioAssay.
